# Screening results (PubChem BioAssay)
# Only some compounds are listed: those with a hit (about 4.5% of all), similar ones and a draw of the others.
# tim23-1 inh = growth inhibitors of tim23-1 mutant yeast, primary screen, luminescence, uHTS; S. cerevisiae tim23-1 growth, BacTiter-Glo luminescence, 24 h; inhibition, % at 20 µM; hit rate 1.3% among 330,000;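 active = growth inhibition of the mutant yeast at or above 50%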;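 note: temperature-sensitive mutant grown at 25 °C; plate controls were DMSO-treated mutant yeast for no effect and medium wells lacking yeast for full effect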
# TIM10 inh = growth inhibitors of isogenic TIM10 control yeast, primary screen, counter-screen for tim10-1 yeast inhibitor project, luminescence, uHTS. S. cerevisiae TIM10 strain growth, BacTiter-Glo luminescence, 24 h. inhibition, % at 10 µM. hit rate 1.4% among 330,000;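 active = inhibition of 40% or more at the single tested concentration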;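 note: wild-type TIM10 isogenic control strain grown at permissive 25 °C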
# NALP3 yeast inh = NALP3 inflammasome inhibitors in reconstituted yeast, primary screen, luminescence, uHTS | inhibition, % at 10 µM | Yeast reconstituted NLRP3/ASC/caspase-1, beta-gal luminescence, 24 h | AID 2825, 2010 | hit rate 0.39% among 330,000;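 active = inhibition of 50% or more; inactive = inhibition below 50%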;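 note: plate controls were induced DMSO wells for no effect and uninduced yeast grown without galactose for full effect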
# tim10-1 inh = growth inhibitors of tim10-1 mutant yeast, primary screen, luminescence, uHTS; hit rate 2.2% among 330,000; AID 463190, 2010; S. cerevisiae tim10-1 ts strain growth, BacTiter-Glo, 24 h; inhibition, % at 20 µM;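 active = inhibition of at least 40%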;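 note: mutant grown at 25 °C; 0% = DMSO wells with yeast and 100% = wells holding no yeast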
# SKKanGAS inh = S. pyogenes SKKanGAS growth inhibitors in kanamycin, primary screen, streptokinase expression inhibitor project, SKKanGAS strain, BacTiter-Glo luminescence; 6 h; inhibition, % at 7.5 µM; hit rate 1.3% among 300,000;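 active = mean replicate score, as percent of positive control median, at least 50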;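 note: strain carries kanamycin resistance gene driven by streptokinase promoter and grows in 40 µg/ml kanamycin; loss of luminescence reflects streptokinase promoter inhibition or plain growth inhibition; 0% = median of DMSO wells and 100% = positive control at its reference dose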
# PfHsp90 yeast 2 = growth inhibition of PfHsp90-expressing yeast, primary screen, antimalarial PfHsp90 inhibitor project, S. cerevisiae, BacTiter-Glo luminescence, single point, set 2; BacTiter-Glo ATP, 48 h; yeast lacking PDR1 and PDR3 efflux regulators; inhibition, % at 9.4 µM; hit rate 0.32% among 310,000; AID 504621, 2011;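 active = every replicate shows inhibition above about 80%, whatever the replicate mean, limit read from the data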;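 note: 0% = DMSO neutral controls and 100% = 20 µM radicicol positive controls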
# The depositor's hits bear a star; . = no result shown.
SMILES,tim23-1 inh,TIM10 inh,NALP3 yeast inh,tim10-1 inh,SKKanGAS inh,PfHsp90 yeast 2
COc1ccc(NC(=O)CS(=O)(=O)c2cn(CC(=O)N3CCCC3)c3ccccc23)c(OC)c1,12.9,-1.8,-5.9,7.4,-0.1,2.5
S=c1[nH]nc(-c2ccncc2)n1/N=C/c1cn(-c2ccccc2)nc1-c1ccccc1,-2.3,9.1,32.0,-1.9,50.8*,.
C(=N\Nc1nc(-c2ccccn2)nc2ccccc12)/c1ccccc1,20.0,24.4,5.6,34.3,98.0*,.
Cn1c(=O)c(C(=O)NNC(=O)c2cccc(Cl)c2)c(O)c2ccccc21,40.9,24.8,27.3,-37.1,61.7*,-12.3
CCc1ccc2nc(N3C(=O)C(O)=C(C(=O)c4ccco4)C3c3cccs3)sc2c1 (stereo not given),20.8,14.5,3.4,9.6,88.1*,10.1
Cc1oc(-c2ccc(F)cc2)nc1CN(Cc1ccccn1)CC1CCCO1 (stereo not given),18.8,8.0,0.2,15.1,60.8*,1.6
Cn1c(O)c(N=NC(=O)c2cc(-c3cccs3)nc3ccccc23)c2ccccc21,1.9,2.0,28.2,8.6,80.0*,7.0
O=C(N/N=C/c1c[nH]c2ccccc12)C1CC1c1ccccc1 (stereo not given),35.6,16.0,6.1,13.6,6.8,-31.4
CSc1nc(N)nc2c1ncn2CC(=O)N1CCN(Cc2c(C)cc(C)cc2C)CC1,-10.9,1.7,-16.9,-3.2,.,-5.0
O=C(COC(=O)/C=C/C(=O)N1CCN(c2ccccc2)CC1)NC(c1ccccc1)c1ccccc1,20.9,24.0,10.4,26.1,11.5,6.8
CC(C)(C)OC(=O)N1CCCC(C(=O)Nc2ccc(C(=O)N3CCCCC3)cc2)C1 (stereo not given),11.7,2.6,-0.6,17.8,.,-20.2
CCC1Nc2ncnc(N3CCCCC3)c2N(Cc2ccc(Br)cc2)C1=O (stereo not given),33.4,25.8,22.2,23.5,2.7,-21.2
Cc1ccc(S(=O)(=O)Nc2cccc3ncccc23)s1,15.2,15.6,-2.6,35.5,71.0*,-114.0
Nc1ncnc2c1ncn2[C@@H]1O[C@H](CNS(=O)(=O)CCCCl)[C@@H](O)[C@H]1O,22.8,4.8,-2.0,8.5,.,-8.3
O=C(NC(CSCc1ccccc1)C(=O)N/N=C/c1ccc(O)cc1O)c1ccc([N+](=O)[O-])cc1 (stereo not given),2.5,25.0,7.0,30.5,70.7*,-10.2
CC(=O)Nc1ccc(NC(=O)CC(C)n2ccnc2)cc1 (stereo not given),1.2,-15.1,-7.7,12.9,-2.2,-10.9
COc1cccc(CNc2nnnn2C)c1,-2.7,1.6,10.4,3.7,2.6,3.0
CCC(=O)NC(c1ccc(C)cc1)c1cc([N+](=O)[O-])c2cccnc2c1O (stereo not given),.,.,.,.,86.6*,5.1
COc1cc2nc(SCc3ccc(F)cc3)n(Cc3cccs3)c(=N)c2cc1OC,23.8,17.2,12.8,24.1,13.6,-20.2
CN1OC[C@@H]2CN(Cc3cc(Cl)cc(Cl)c3)[C@H](c3cccc(-c4ccccc4)c3)C[C@@H]21,.,.,.,.,.,-12.9
Cc1ccc(N2C(=O)C3C4C=CC(CNC(=S)Nc5ccc(F)cc5)(O4)C3C2=O)cc1 (stereo not given),22.7,18.9,11.6,30.8,2.6,103.3*
C=CC(n1cncn1)C(O)(c1ccccc1)c1ccccc1 (stereo not given),-293.5,-217.7,13.4,-45.1,3.9,104.8*
CCC(=O)N1CCCc2cc(S(=O)(=O)CCC(=O)Nc3ccccc3C)ccc21,6.5,8.1,13.3,-4.0,-4.5,-0.8
Cc1ccc(-n2nnnc2SCc2ccc(C(=O)O)cc2)cc1C,2.8,-0.8,8.8,12.1,2.5,-20.9
O=C(N/N=C/c1cc(Br)c(O)c(Br)c1)c1cccc(C(F)(F)F)c1,16.3,8.8,24.9,12.7,9.9,21.8
SMILES,tim23-1 inh,TIM10 inh,NALP3 yeast inh,tim10-1 inh,SKKanGAS inh,PfHsp90 yeast 2
CCCCC[n+]1ccn(C2=C([O-])c3ccccc3C(=O)/C2=N\S(=O)(=O)c2ccc(Cl)cc2)c1,11.6,-11.5,14.5,9.6,73.1*,13.6
CCOC(=O)N1CCN(C(=O)c2ccc3c(c2)N(C)C(=O)/C(=C\c2ccc(OCC)c(OC)c2)S3)CC1,12.4,1.0,0.6,20.9,108.4*,-65.2
O=C1N/C(=N\N=C\c2cccs2)SC1Cc1ccc(Cl)c(Cl)c1 (stereo not given),-5.5,5.6,18.6,9.2,56.3*,31.3
COc1ccc(Cc2nn3c(-c4ccccc4OC)nnc3s2)cc1,-4.9,-30.7,-1.1,-12.8,3.6,-20.2
CC(C)C1N=C(c2ccc3c(c2)OCO3)CC(c2ccccc2O)N1 (stereo not given),15.3,19.2,13.3,15.6,2.7,-3.6
COc1ccc(N(CC(=O)NCc2ccccc2)C(=O)CCC(=O)Nc2cc(C)ccn2)c(OC)c1,13.0,-14.8,-6.0,8.8,-1.0,5.3
O=C1CNC(=S)N1CCc1ccc(O)c(O)c1,4.6,-11.3,15.1,-22.1,3.2,.
CCn1c(SCC(=O)Nc2nc(-c3ccc(C)cc3)cs2)nnc1-c1ccccc1O,37.7,24.7,28.8,35.0,54.9*,2.0
O=S(=O)(NC1C2CC3CC(C2)CC1C3)c1ccc(F)cc1 (stereo not given),30.4,1.5,16.0,19.0,.,-11.9
CCn1c(SCc2ccccc2Cl)nc2ccccc21,42.8,5.3,16.3,33.3,73.5*,10.8
COc1cc(/C=N/Nc2nc(Nc3ccc(C)cc3)nc(-n3nc(C)cc3C)n2)cc(OC)c1OC,-23.8,17.7,-1.7,18.8,74.0*,-115.5
O=C(Nc1nc(=S)ss1)c1ccc(Cl)cc1Cl,.,.,.,.,52.2*,.
O=C(N/N=C/c1cc([N+](=O)[O-])cc(Br)c1O)C12CC3CCC(CC(C3)C1)C2,28.6,35.2,15.8,19.8,50.8*,-18.0
COc1cc(/C=C2\N=C(C)OC2=O)cc(OC)c1OC,21.7,4.0,14.3,9.8,-2.4,13.3
CC(CCc1ccccc1)OS(N)(=O)=O (stereo not given),-18.4,-1.1,11.1,-24.5,-0.1,-3.6
O=C(O)CCS(=O)(=O)c1nc(-c2cccs2)cc(C(F)(F)F)n1,25.7,28.7,-1.7,25.7,-1.7,31.6
Cc1ccc2nc(N3C(=O)C(O)=C(C(=O)c4cc5ccccc5o4)C3c3cccs3)sc2c1 (stereo not given),28.7,24.5,10.6,16.4,104.1*,-21.4
COc1ccc(C2CC(=O)Oc3ccc(OC)cc32)cc1 (stereo not given),40.2,-2.1,.,12.9,.,-17.3
O=C(NC1CCCC1)c1ccc(Cl)c(S(=O)(=O)N2CCCCC2)c1,0.2,3.7,1.5,-13.7,1.2,-6.1
